# According to the supplement of paper PMC6555819:
# What was measured:
# Assay in all cases: PBM binding z-score (relative to random genomic background probes); higher = stronger binding; sequences stand for … in GC…GCGATTGACAGCGTAGAATGAAGG
# [1] = test system: PPARg:RXRa DBDmut IVT, anti-RXR (DBD mutation: RXRa K156A/R161A, NR concentration 270 nM, RXRa partner concentration 90 nM)
# Summary of the method: (§1)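 The probes on custom Agilent 4×180K protein-binding microarrays were double-stranded, with 34-nt variable regions bearing direct-repeat seeds, single-nucleotide variants, half-site ablations and random human genomic background sequences. Incubation lasted 1 h with ligand-free nuclear receptor dimers in PBS pH 7.4, 2% milk, 0.02% Triton X-100, 1 mM DTT, 0.2 mg/mL BSA and 0.4 mg/ml salmon testes DNA. Antibodies against each partner (one per run) detected bound dimers, and fluorescence scans were regression-normalized. Binding z-scores take the random background probes as reference.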
# [2] = test system: PPARg:RXRa IVT, anti-PPARg (NR concentration 270 nM, RXRa partner concentration 90 nM)
# Summary of the method: as §1
# [3] = test system: PPARg DBDmut:RXRa IVT, anti-PPARg (DBD mutation: PPARg1 K132A/R137A, NR concentration 270 nM, RXRa partner concentration 90 nM)
# Summary of the method: as §1
# [4] = test system: PPARg DBDmut IVT, anti-PPARg (DBD mutation: PPARg1 K132A/R137A, NR concentration 270 nM)
# Summary of the method: as §1
# [5] = test system: PPARg homodimer (NR concentration 180 nM)
# Summary of the method: as §1
# [6] = test system: PXR:RXRa (NR concentration 270 nM, RXRa partner concentration 90 nM)
# Summary of the method: as §1
# [7] = test system: PXR homodimer (NR concentration 270 nM)
# Summary of the method: as §1
# [8] = test system: RARa:RXR (NR concentration 270 nM, RXRa partner concentration 90 nM)
# Summary of the method: as §1
# [9] = test system: RARa homodimer (NR concentration 270 nM)
# Summary of the method: as §1
# [10] = test system: RARb:RXRa (NR concentration 270 nM, RXRa partner concentration 90 nM)
# Summary of the method: as §1
Sequence,PBM binding z-score [1],PBM binding z-score [2],PBM binding z-score [3],PBM binding z-score [4],PBM binding z-score [5],PBM binding z-score [6],PBM binding z-score [7],PBM binding z-score [8],PBM binding z-score [9],PBM binding z-score [10]
ATCTCTAAGTAACAAGTTCAGTGAAAGAGAGGAC,0.199,0.166,0.885,0.883,1.43,1.63,1.97,1.18,1.73,1.57
CCTCGGAGGACAGAAGGTCAGAACTGTCCGCTTT,0.127,-0.242,-0.806,-1.38,0.826,1.1,0.0205,1.7,0.442,2.85
AATATAGGGTCATCGTAGGCCAGAGTACGCACAG,4.87,5.42,1.96,1.99,2.4,4.98,0.973,5.35,1.7,4.58
CCGCCTGGGGCAAGGTTACCATAACGCACAGCCA,-0.567,0.525,-0.637,-1.46,0.471,0.34,-0.119,0.916,-0.239,1.61
CCGACTGGGGCAAGGTTACCCTAACGCACAGCCA,2.55,3.74,-0.273,-0.891,0.107,0.232,-0.208,0.791,-0.576,1.58
AGAATGAGGTTTTACGTAGATCAGGGAAGAAAGT,0.314,-0.118,0.643,0.771,0.322,0.0449,0.0851,0.000653,0.0667,-0.00199
AGTCAAAGTTCATCTAGGTAACCTAAGATATGCT,0.989,3.71,1.38,1.29,3.22,5.34,6.67,3.84,1.21,4.88
GCTAGCAGGCCATCTGGGTCACTCAATGACGGGC,3,3.48,-0.603,-1.04,0.0368,0.27,-0.407,0.713,-0.51,1.67
TCTGCTAGGTCAGTTGGTCAGTTAACGAGCTGCC,2.93,2.98,1.52,0.61,0.428,-0.000879,-0.602,0.398,-1.15,3.3
GATACAGGGTCAAAGCCAGAGTACGCGTATTGAT,2.68,3.63,1.47,0.035,2.25,3.75,0.314,4.76,0.583,4.03
CGAACTAGGTGAGAACAGGACAGTGAAGGATGAT,6.37,5.97,0.979,0.431,0.246,0.0752,0.241,0.486,0.275,0.285
TCAGACAGGTGAAGGCAACTCAGGTACGCAGTCG,2.4,0.632,-0.586,-0.648,0.236,0.249,-0.101,0.507,-0.314,0.923
ATATGTAGGTTAAGGCTCATTCAGGTTGGTTCGC,7.51,7.12,5.15,3.53,2.08,0.38,0.413,0.411,0.882,1.02
ATATGTAGGTTAGCCGGGGTCATTCAGACTAGGC,7.11,6.89,1.14,1.79,2.77,6.72,4.32,6.2,0.664,3.31
TTACCAAGATGAGCTGAGGTCGTTGATCCAACTC,0.238,0.101,-0.000343,-0.456,0.0396,1.87,0.628,1.35,-0.33,0.279
AGAATGAGGTTAAGATCAGTGAAACAGAATACAT,2.35,2.8,1.66,0.567,0.498,1,-0.347,1.84,-0.219,1.74
AGAACGAGGGCAATGAGTGGATAGCACGGGTGGC,3.17,2.32,0.26,-0.542,-0.143,-0.0216,-0.0699,-0.0529,0.296,1.72
GGAACGAGGGCAAGTCGATAGCAGAGTTTGATGG,3.57,2.5,-0.206,-0.527,-0.162,0.167,0.469,-0.0113,-0.744,2.41
CTCGAAAGGTCGGTTGAAGTGAGTATACGGATAA,-0.0991,0.86,0.362,0.582,0.716,1.17,0.13,1.38,0.453,3
AGTCAAAGTTCATCTAGGTAACTTAAGATATGCT,1.01,3.43,1.87,1.38,4.01,5.28,7.67,3.91,1.85,4.6
ATACCAAGGTGGTCGTGAGGTCGTTGATACTAAC,-0.434,0.335,0.113,0.0753,0.722,2.61,1.69,1.99,0.748,1.08
AGAATGAGGTTATTAAGATCAGGGCATTGCGGTC,3.64,2.96,0.978,-0.0431,1.27,1.83,1.83,1.79,0.408,1.75
TCATATAGGTAAATGCTAGGTAAAAGTCCGATCT,4.04,2.3,0.817,0.766,0.885,0.727,0.893,0.814,1.8,0.393
